GLD-1 TGE inh = GLD-1-TGE RNA interaction inhibition (C. elegans); Q17339; purified GLD-1 + fluorescein TGE RNA, fluorescence polarization; inhibition, % at 5.96 µM; 320,000 compounds, 0.44% hits; AID 2280;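 active = percent inhibition above a per-plate cutoff, the plate mean of test compounds plus 3 SD, cut at about 30% in these data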
Target sequence (Q17339 whole entry, looked up): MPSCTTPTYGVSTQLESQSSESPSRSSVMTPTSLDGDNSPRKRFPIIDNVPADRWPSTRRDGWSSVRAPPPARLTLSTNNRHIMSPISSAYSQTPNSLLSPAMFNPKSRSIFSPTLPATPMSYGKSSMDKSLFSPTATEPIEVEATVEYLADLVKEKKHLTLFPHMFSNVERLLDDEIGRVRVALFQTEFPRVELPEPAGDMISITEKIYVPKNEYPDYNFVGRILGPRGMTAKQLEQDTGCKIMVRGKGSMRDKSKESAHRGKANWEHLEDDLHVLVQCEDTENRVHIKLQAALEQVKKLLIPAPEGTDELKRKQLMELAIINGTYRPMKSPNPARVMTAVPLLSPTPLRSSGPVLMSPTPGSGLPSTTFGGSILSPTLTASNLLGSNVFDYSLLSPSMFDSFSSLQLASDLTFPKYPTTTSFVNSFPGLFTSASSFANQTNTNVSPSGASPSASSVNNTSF
EBV gp42 inh = blocks Epstein-Barr virus glycoprotein 42 binding | Q1HVG2 | inhibition, % (tested at 21.74 µM) | Fluorescence polarization binding assay, mP read-out | 220,000 compounds, 0.42% hits; in the data active = inhibition above about 50%
MEX-5 binding = C. elegans MEX-5 TCR-2 RNA binding activity; activity score (negative = inhibition of binding), % at 10 µM; Q9XUB2; MEX-5/FITC-TCR2 RNA binding, fluorescence polarization; active compounds read low; 300,000 compounds, 0.38% hits;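 active = inhibition past about -25% in most replicates, and total fluorescence under double the plate's negative control median, limit read from the data; inconclusive = replicates evenly split on the limit, or fluorescence at least double controls; inactive = too little inhibition in most replicates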
E coli Lon inh = inhibitors of E. coli Lon protease; AID 602123; P0A9M0; 360,000 compounds, 0.42% hits; purified E. coli Lon protease, fluorescence polarization; inhibition, % at 7.94 µM; in the data active = inhibition above about 13%, passing the limit was not always enough
MCL1 BIM primary = inhibitors of human MCL1 binding to BIM-BH3 peptide; Q07820; GST-MCL1 / FITC-Bim-BH3 fluorescence polarization; 320,000 compounds, 0.68% hits; inhibition, % at 10.9 µM;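 active = inhibition above the mean inhibition of all tested compounds plus 3 SD, set per campaign, cut at about 40% in these data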;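 also: higher means more loss of mP so more displacement of Bim peptide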
BCLXL inh = Bcl-xL (human) inhibition; Q07817; GST-Bcl-xL / FITC-Bim BH3 peptide fluorescence polarization; inhibition, % at 10.9 µM; 320,000 compounds, 0.7% hits; AID 2129;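 active = inhibition above the mean of all tested compounds plus 3 SD, cutoff set per campaign, cut at about 30% in these data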;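 also: inhibitors lower millipolarization by displacing the labeled peptide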
Target sequence (Q07817 whole entry, looked up): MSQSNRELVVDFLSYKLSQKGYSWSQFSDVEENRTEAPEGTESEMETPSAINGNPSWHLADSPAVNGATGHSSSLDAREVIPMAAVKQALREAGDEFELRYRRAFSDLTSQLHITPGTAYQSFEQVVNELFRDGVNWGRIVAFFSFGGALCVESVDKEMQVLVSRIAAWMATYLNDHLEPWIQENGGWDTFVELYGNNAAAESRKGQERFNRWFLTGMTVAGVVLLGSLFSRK
eLon confirm = confirmation of E. coli Lon protease inhibitors. shares compounds with E coli Lon inh. purified E. coli Lon, fluorescence polarization. 1,400 compounds, 31% hits. AID 602230. inhibition, % at 7.94 µM; in the data active = inhibition above about 16%
Of the large screens only hits and unclear results are named; the others gave an inactive call (follow-up assays come after a bar, where shown). An excerpt weighted towards active compounds, which were near 1.5% of everything screened.

COC(=O)c1ccc(OC(=O)c2cccnc2SC)cc1	E coli Lon inh 88 (no result: EBV gp42 inh) | eLon confirm inactive
O=C(Nc1ccc(N2CCCCCC2)cc1)c1ccccc1Cl	E coli Lon inh 18.8 | eLon confirm inactive
O=C1C=C(N2CCOCC2)c2ccccc2C1=O	none (no result: EBV gp42 inh)
Oc1ccc(N2Cc3ccccc3C2)cc1	E coli Lon inh 37.3 (no result: EBV gp42 inh) | eLon confirm inactive
Nc1nc(NC(=O)C(Cl)(Cl)Cl)nn1-c1ccccc1	none
COc1cc(NCCCC(C)N)c2ncccc2c1 (stereo not given)	MEX-5 binding -25.8, E coli Lon inh 44.0 (no result: GLD-1 TGE inh, MCL1 BIM primary, BCLXL inh) | eLon confirm inactive
CCOC(=O)C1=C(COC(=O)c2c(OC)cccc2OC)NC(=O)NC1C (stereo not given)	none (no result: EBV gp42 inh)
Cc1cc[n+](-c2[nH]c(=O)sc2/C=N/N=C(\[O-])c2ccccc2)cc1	none
Cc1ccc2c(c1)c(N=Nc1cccc(C(=O)O)c1)c(O)n2C	none
CCc1nn(CC(=O)NC(C)CCc2ccccc2)c(=O)c2cc3cc(F)ccc3n12 (stereo not given)	none (no result: EBV gp42 inh)
Cc1ccc(C(=O)N/C(=C/c2ccco2)C(=O)N2CCCCCC2)cc1	none (no result: EBV gp42 inh)
COc1ccc(C(=O)CC(=O)C(=O)Nc2ccc(Cl)cc2)cc1	none (no result: EBV gp42 inh)
Cc1cccc(/C=N/NC(=O)C(C)Nc2cccc3ccccc23)n1 (stereo not given)	E coli Lon inh 61 | eLon confirm 105
C/C(=C\c1ccc2c(c1)OCO2)C1Nc2cccc3cccc(c23)N1	none (no result: EBV gp42 inh, MEX-5 binding)
CCCCn1nnnc1C(c1ccccc1)N1CCN(CCN2CCOCC2)CC1 (stereo not given)	E coli Lon inh 15.0 (no result: GLD-1 TGE inh, EBV gp42 inh, MEX-5 binding, MCL1 BIM primary, BCLXL inh) | eLon confirm inactive
Cc1csc(SCC(=O)Nc2cc(C(N)=O)cc(C(N)=O)c2)n1	none (no result: EBV gp42 inh, MEX-5 binding, MCL1 BIM primary, BCLXL inh)
O=C(c1nc2ccccn2c1CN1CCC(Cc2ccccc2)CC1)N1CCCC1	none
NS(=O)(=O)c1ccc(N/N=C/c2ccc(O)c(O)c2O)c([N+](=O)[O-])c1	EBV gp42 inh 96.8, E coli Lon inh 21.1 (no result: GLD-1 TGE inh, MEX-5 binding, MCL1 BIM primary, BCLXL inh) | eLon confirm 37.8
COc1cccc(NC(=O)C(C)OC(=O)CCCNC(=O)c2ccc(Cl)cc2)c1 (stereo not given)	none (no result: EBV gp42 inh)
COc1ccc(S(=O)(=O)NCCC(=O)NCc2ccc(F)cc2)cc1	none
Cc1ccc(C2=NN(C(=O)CCCC(=O)O)C(c3ccco3)C2)cc1 (stereo not given)	E coli Lon inh 19 | eLon confirm inactive
COc1ccc(CN2CCN(C(=O)C3CCC(CNS(=O)(=O)c4ccccc4)CC3)CC2)c(OC)c1OC (stereo not given)	E coli Lon inh 142.6 | eLon confirm inactive
O=C1C=C(N2CCOCC2)c2cccc3cccc1c23	E coli Lon inh 183 (no result: GLD-1 TGE inh, EBV gp42 inh, MEX-5 binding, MCL1 BIM primary, BCLXL inh) | eLon confirm inactive
CC(C)(C)C1CCC(OCC(O)CN2CCN(c3ccccn3)CC2)CC1 (stereo not given)	none (no result: MEX-5 binding)
CCc1c(C)sc(NC(=O)OC)c1C(N)=O	none
C=CCN(C(=O)COc1ccccc1)c1nnc(-c2ccncc2)s1	E coli Lon inh 18.3 | eLon confirm inactive
COc1cc(N=Nc2ccccc2C(=O)O)ccc1O	none
COc1ncnc(OC)c1S(=O)(=O)NCc1ccccc1	none (no result: EBV gp42 inh)
CCOC(=O)C1=C(COC(=O)Cc2c(F)cccc2Cl)NC(=O)NC1C (stereo not given)	E coli Lon inh 24 (no result: EBV gp42 inh, MEX-5 binding) | eLon confirm inactive
CCCCN(C)C(=O)C(Cc1ccccc1)NS(=O)(=O)c1ccc2c(c1)CCC(=O)N2 (stereo not given)	none
O=C(O)c1ccc2nc(-c3ccccc3)c(-c3ccccc3)nc2c1	none
CC(=O)c1c(C)nc(-c2ccc3c(c2)OCO3)n1O	none
Cc1ccc(S(=O)(=O)Cc2ccc(C(=O)NCc3ccc4c(c3)OCO4)o2)cc1	none
CCC(=O)NC(c1cc(Cl)c2ccccc2c1O)C1CC1 (stereo not given)	E coli Lon inh 20.9, BCLXL inh 150.8 (no result: EBV gp42 inh, MEX-5 binding) | eLon confirm inactive
O=C1c2cccc3c([N+](=O)[O-])ccc(c23)C(=O)N1c1ccccn1	E coli Lon inh 27 | eLon confirm 20
CC1(C)CC(=O)C2=C(C1)Nc1ccccc1NC2c1ccccc1F (stereo not given)	E coli Lon inh 33.5 (no result: EBV gp42 inh) | eLon confirm inactive
O=C(Nc1cccc(S(=O)(=O)N2CCCCC2)c1)c1ccc2c(=O)n3c(nc2c1)CCCCC3	E coli Lon inh 25 | eLon confirm inactive
Cc1nc2sccn2c(=O)c1S(=O)(=O)Nc1cccc(Cl)c1C	none (no result: EBV gp42 inh)
CC(=O)N1c2ccccc2Oc2cc3ccccc3cc21	none (no result: MEX-5 binding)
Cc1cc(C)nc(NN2C(=O)/C(=C/c3ccccc3)SC2=S)n1	none
Cc1cccc(NC(=O)CN2C(=O)N/C(=C/c3ccc(C)o3)C2=O)c1	none
O=C(CSc1n[nH]c(=O)[nH]c1=O)Nc1cccc(S(=O)(=O)N2CCOCC2)c1	none
O=C1C(N2CCOCC2)=Cc2cccc3cccc1c23	E coli Lon inh 186 (no result: GLD-1 TGE inh, EBV gp42 inh, MEX-5 binding, MCL1 BIM primary, BCLXL inh) | eLon confirm 195
CC(C)(C)OC(=O)C[C@@H]1C/C=C\C[C@H](CC(=O)NCCO)C(=O)N2CCC[C@H]2COC1=O	E coli Lon inh 110.7 (no result: EBV gp42 inh, MEX-5 binding, MCL1 BIM primary, BCLXL inh) | eLon confirm inactive
CC(NC(=O)c1ccccc1Cl)C1CC2CCC1C2 (stereo not given)	E coli Lon inh 17 (no result: EBV gp42 inh) | eLon confirm inactive
Cc1ccc2cccc(N)c2n1	E coli Lon inh 30.8 (no result: MEX-5 binding) | eLon confirm inactive
Cc1cccc(C)c1OCc1cc(C(=O)N2CCC(c3ccccc3)CC2)no1	E coli Lon inh 20.9 (no result: EBV gp42 inh) | eLon confirm 16.8
COC(=O)c1[nH]c2cccc(OC)c2c1NC(=O)CCN1CCN(c2ccccc2OC)CC1	E coli Lon inh 20.7 | eLon confirm inactive
O=C(c1cccc(Cl)c1)N1CCN(S(=O)(=O)c2ccc(Cl)s2)CC1	none (no result: EBV gp42 inh, MEX-5 binding)
C=CCOn1c(=O)c(-c2cc3ccccc3o2)[n+]([O-])c2ccccc21	MEX-5 binding -27, E coli Lon inh 17, BCLXL inh 45 | eLon confirm inactive
Cc1ccc(CS(=O)(=O)CCC(=O)NCCC(C)C)cc1	none
CCOC(=O)/C(C#N)=C(C)/C=C1\Sc2ccccc2N1CC	MEX-5 binding inconclusive, E coli Lon inh 42 | eLon confirm inactive
O=[N+]([O-])c1ccc(Nc2ccccc2O)c2nonc12	MEX-5 binding -35.8, E coli Lon inh 29.5 (no result: GLD-1 TGE inh, EBV gp42 inh, MCL1 BIM primary, BCLXL inh) | eLon confirm 28.6
COc1ccc(S(=O)(=O)Cc2ccc(C(=O)NC3CCCCC3)o2)cc1	E coli Lon inh 27 (no result: EBV gp42 inh) | eLon confirm inactive
CCCc1cc(=O)oc2c(CN3CCCC3)c(O)c(Cl)cc12	E coli Lon inh 22 (no result: EBV gp42 inh) | eLon confirm inactive
Cc1ccc(S(=O)(=O)N2CCCCC2)cc1NC(=O)Cn1cc(C(F)(F)F)ccc1=O	none (no result: EBV gp42 inh, MEX-5 binding)
O=C(Nc1ccccc1)c1nn(-c2cccc(C(F)(F)F)c2)ccc1=O	none
FC(F)(F)c1ccccc1C1=CC(c2ccccc2)n2ncnc2N1 (stereo not given)	none (no result: EBV gp42 inh)
